Screening results as filed in PubChem.
eLon inh: inhibitors of E. coli Lon protease, primary screen, biochemical, fluorescence polarization; P0A9M0; purified E. coli Lon protease; inhibition, % at 7.94 µM; 360,000 tested, 0.42% active; in the data active = inhibition above about 13%, passing the limit was not always enough;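 also: 0% = enzyme with probe and DMSO and 100% = no enzyme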
Target sequence (P0A9M0 whole entry, looked up): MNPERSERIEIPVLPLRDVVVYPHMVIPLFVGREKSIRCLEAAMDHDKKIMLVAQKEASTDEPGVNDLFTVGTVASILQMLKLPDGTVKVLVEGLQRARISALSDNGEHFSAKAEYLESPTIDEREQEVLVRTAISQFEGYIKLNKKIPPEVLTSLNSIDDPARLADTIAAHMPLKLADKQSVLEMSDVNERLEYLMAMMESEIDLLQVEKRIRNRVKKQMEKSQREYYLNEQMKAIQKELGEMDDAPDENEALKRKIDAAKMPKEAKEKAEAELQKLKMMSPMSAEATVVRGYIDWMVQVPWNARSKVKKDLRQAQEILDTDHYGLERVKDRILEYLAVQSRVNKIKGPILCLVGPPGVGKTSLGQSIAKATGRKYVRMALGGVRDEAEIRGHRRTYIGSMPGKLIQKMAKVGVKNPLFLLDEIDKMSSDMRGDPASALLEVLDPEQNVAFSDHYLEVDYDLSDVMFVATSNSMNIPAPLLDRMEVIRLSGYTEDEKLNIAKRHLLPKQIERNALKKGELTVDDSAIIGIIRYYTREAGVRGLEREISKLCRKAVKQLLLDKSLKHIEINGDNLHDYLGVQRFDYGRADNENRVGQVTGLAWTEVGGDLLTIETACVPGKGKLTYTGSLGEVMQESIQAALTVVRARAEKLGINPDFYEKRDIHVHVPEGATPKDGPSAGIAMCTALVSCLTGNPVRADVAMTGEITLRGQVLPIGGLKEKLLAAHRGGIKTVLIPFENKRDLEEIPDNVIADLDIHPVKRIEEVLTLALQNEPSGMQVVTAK
Keap1 Nrf2 FP: Keap1-Nrf2 protein-protein interaction inhibitors, primary screen, biochemical, fluorescence polarization, single point; Kelch-like ECH-associated protein 1 (Homo sapiens), Q14145; Keap1 Kelch-Nrf2 peptide fluorescence polarization, 1536-well; inhibition, % at 9.4 µM; 340,000 tested, 0.15% active; AID 504523, 2011; in the data active = inhibition above about 12%;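 also: human Keap1 Kelch domain with fluorescein labeled Nrf2 9mer peptide probe; 0% = neutral control wells and 100% = peptide positive control; higher means more block of Keap1 binding to Nrf2 peptide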
LANA DNA inh: inhibitors of KSHV C-LANA binding to DNA, primary screen, biochemical, fluorescence polarization, FAM-LBS DNA, MBP-C-LANA, single point. Kaposi's sarcoma herpesvirus LANA C-terminal domain (residues 932-1162) DNA binding. inhibition, % at 9 µM. 340,000 tested, 0.078% active;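 active = highest replicate inhibition at or above 60% at 9 µM, even if other replicates fall short; inactive = all replicates below 60% inhibition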;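 also: 0% = neutral control wells and 100% = 4 µM acridine orange control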
EBV gp42 inh: Epstein-Barr virus gp42 inhibitors, primary screen, biochemical, uHTS, fluorescence polarization; Glycoprotein 42 (Epstein-Barr virus (strain AG876)), Q1HVG2; Fluorescence polarization binding assay, mP read-out; inhibition, % (tested at 21.74 µM); 220,000 tested, 0.42% active; in the data active = inhibition above about 50%
LANA-H2A inh: blockers of LANA interaction with H2A/H2B – biochemical, FP readout, HTS, primary screen | 320,000 tested, 0.6% active | Protein LANA1 (Human herpesvirus 8 type P (isolate GK18)), Q9QR71 | cell-free LANA-H2A/H2B peptide, fluorescence polarization | inhibition, % (no concentration beside the values) | AID 2629, 2010; in the data active = inhibition mostly above about 10%, no sharp cut-off; inactive = mostly below about 6.7%
GLD-1 TGE inh: GLD-1/TGE RNA complex disruptors, primary screen, biochemical, fluorescence polarization; AID 2280, 2010; purified GLD-1 + fluorescein TGE RNA; Female germline-specific tumor suppressor gld-1 (Caenorhabditis elegans), Q17339; inhibition, % at 5.96 µM; 320,000 tested, 0.44% active;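 active = percent inhibition above a per-plate cutoff, the plate mean of test compounds plus 3 SD, cut at about 30% in these data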;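 also: 0% = DMSO wells with GLD-1 and probe and 100% = wells lacking GLD-1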
GLD1 RNA confirm: GLD-1/TGE RNA binding inhibitors, retest, confirmation, biochemical, fluorescence polarization, triplicate. shares compounds with GLD-1 TGE inh. GLD-1/FL-TGE RNA fluorescence polarization. inhibition, % at 5.96 µM. 550 tested, 10% active;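 active = average inhibition across triplicates above the hit cutoff set in the primary screen, cut at about 32% in these data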;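 also: 0% = GLD-1 with RNA probe and DMSO and 100% = wells lacking GLD-1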
DNA intercal 2: DNA intercalator detection, dose response, counter-screen for C-LANA DNA-binding inhibitor project, biochemical, dry powder | AC50, µM (titrated, usually from 35 µM), without a hit: top-dose activity change, negative = inhibition | shares compounds with LANA DNA inh | Acridine orange-DNA displacement, fluorescence polarization | 20 tested, under 10 active;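 active = signal drop with an AC50 no more than ten times the top valid dose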
Keap1 TSA: Keap1 Kelch domain binders by thermal stabilisation, dose response, biophysical, thermal shift, RT-PCR instrument, cherry-pick; AID 651823, 2012; 400 tested, 8% active; delta Tm; stronger effect = higher value; max delta Tm, degrees C; shares compounds with Keap1 Nrf2 FP; in the data active = max delta Tm above about 0.48 degrees C
eLon confirm: E. coli Lon protease inhibitor retest, confirmation, biochemical, fluorescence polarization. shares compounds with eLon inh. purified E. coli Lon. inhibition, % at 7.94 µM. 1,400 tested, 31% active. AID 602230, 2012; in the data active = inhibition above about 16%;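 also: 0% = enzyme with probe and DMSO and 100% = no enzyme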
The depositor's hits bear a star; ? = inconclusive; nt = not tested or not shown; + = active, no number. Hits are enriched below; roughly 1.5% of the tested compounds scored in any of these assays.

SMILES	eLon inh	Keap1 Nrf2 FP	LANA DNA inh	EBV gp42 inh	LANA-H2A inh	GLD-1 TGE inh	GLD1 RNA confirm	eLon confirm	others
O=C(CN(C(=O)c1csnn1)c1ccc(F)c(Cl)c1)NCc1ccc(F)cc1	-8	2	2	nt	-1	3	nt	nt
CCc1ccc(/C=C2\Oc3cc(OC(=O)N4CCOCC4)ccc3C2=O)cc1	8	-3	0	-11	-2	2	nt	nt
Cc1cc2cc(CNS(=O)(=O)c3ccccc3)ccc2n1C	31*	2	-2	4	7	54*	11	20*
COc1nnc(-c2ccc(C)c(S(=O)(=O)NCCO)c2)c2ccccc12	-1	4	-1	-7	1	49*	-1	nt
N#CC1(C#N)COC23CCCCC2C1(C#N)C(=N)O3 (stereo unspecified)	23*	21*	45	-5	10	45*	-4	10
Cc1cc(OCC(=O)OCC(=O)N2CCCCC2)ccc1Cl	2	nt	nt	nt	nt	nt	nt	nt
O=C(O)C1Nc2ccc(Br)cc2C2C=CCC12 (stereo unspecified)	0	7	69*	nt	-4	7	nt	nt	DNA intercal 2=3%
O=C(O)CCCCCn1c(SCC(=O)c2ccc(O)c(O)c2)nc2ccsc2c1=O	6	0	14	5	6	4	nt	nt	DNA intercal 2=-3%
COc1ccc(/C=N/c2c(-c3ccco3)nc3ccccn23)cc1OC	32*	?	3	18	-1	57*	57*	-3
Cc1cnc(NC(=O)Cc2ccc(S(=O)(=O)N3CCOCC3)s2)s1	20	13*	8	nt	-7	48*	-5	nt	Keap1 TSA=-0.11
CC(=O)N1CC=C2C(C#N)=C(N)C(C#N)(C#N)[C@H](c3ccoc3)[C@H]2C1	31*	-7	13	17	-1	31*	18	15
COc1cccc(C(C)(O)c2nc(-c3ccc(N(C)C)cc3)cs2)c1 (stereo unspecified)	-3	nt	nt	nt	nt	nt	nt	nt
COc1ccc(CCN2CC(C(=O)OCC(=O)Nc3c(C)nn(-c4ccccc4)c3C)CC2=O)cc1OC (stereo unspecified)	-11	-4	0	nt	0	2	nt	nt
CCN(CC)c1ccc(/C=N/NC(=O)CNC(=O)c2ccc3c(c2)OCCO3)cc1	-6	0	2	nt	8	5	nt	nt
COC(=O)c1ccccc1NC(=O)CCS(=O)(=O)c1ccc(Br)cc1	3	-4	48	75*	nt	nt	nt	nt	DNA intercal 2=5%
COCCN(CC(=O)NCc1ccc2c(c1)OCO2)C(=O)CCC(=O)Nc1nccs1	-8	5	2	-15	3	3	nt	nt
COc1ccc(OC)c(S(=O)(=O)Nc2ccc(F)cc2)c1	-6	12*	3	-17	17	6	nt	nt	Keap1 TSA=-0.08
COc1ccc(CN2CC(=O)N3[C@H]4c5ccccc5OC[C@@H]4[C@H](c4ccccc4)[C@]3(C)C2=O)cc1	1	-2	3	nt	-13	45*	4	nt
COc1cccc(NC(=O)N(CCN(C)C)C(C)c2cccnc2)c1 (stereo unspecified)	-3	-1	23	-19	1	5	nt	nt
CSc1ccc(/C=N/Nc2cccc(C(=O)O)c2)cc1	9	1	78*	19	nt	nt	nt	nt	DNA intercal 2=6%
CCOC(=O)C1Nc2ccc(Br)cc2C2C=CCC12 (stereo unspecified)	-4	-3	1	nt	-4	9	nt	nt
CC(C)Sc1nc(N2CCOCC2)c2c(c1C#N)CC(C)(C)N(C)C2	-2	0	1	-11	-2	39*	2	nt
COc1ccc(NC(=O)C2(C)Cc3c(-c4ccc(NC(C)=O)cc4)ccnc3O2)cn1 (stereo unspecified)	31	nt	nt	nt	nt	nt	nt	nt
Cc1ccc(S(=O)(=O)Nc2cc3c(C(=O)Nc4ccccc4)c(C)oc3c3ccccc23)cc1	25*	-2	0	45	2	128*	105*	40*
CCOc1ccc(/C=N/OCC(=O)Nc2ccc3c(c2)OCO3)cc1	-10	0	-2	1	-2	3	nt	nt
SMILES	eLon inh	Keap1 Nrf2 FP	LANA DNA inh	EBV gp42 inh	LANA-H2A inh	GLD-1 TGE inh	GLD1 RNA confirm	eLon confirm	others
COc1ccc2[nH]c(C)c(CCN(Cc3cccs3)C(=S)Nc3cccc(F)c3)c2c1	27*	1	8	9	-1	53*	2	10
O=C1/C(=C/c2ccco2)Oc2c1ccc(O)c2CN1CCCCC1	-15	-2	66*	51*	2	34*	nt	nt	DNA intercal 2=30µM*
CCC(=O)Oc1ccc2c(c1)O/C(=C\c1ccco1)C2=O	30	10	58	32	7	89*	nt	nt	DNA intercal 2=-9%
CCOC(=O)C1=CCN(Cc2ccccc2)CC1	-12	-5	-2	nt	5	-4	nt	nt
Cc1ccccc1OCC(=O)Nc1cccc(S(=O)(=O)NC2=NCCC2)c1	-3	3	0	nt	-5	9	nt	nt
CCCCN(C=O)c1c(CC)nc2ccc(C(=O)Nc3cc(-c4ccccc4)ccc3OC)cn12	4	nt	nt	nt	nt	nt	nt	nt
CN1CC2=Cc3ccccc3OC23Oc2ccccc2C=C3C1	9	-11	1	2	1	33*	39*	nt
O=C(O)Cn1c2c(c3ccccc31)CCCC2	4	4	3	9	4	33*	25	nt
CCOC(=O)CN1C(=O)S/C(=C/c2ccc(OC)c([N+](=O)[O-])c2)C1=O	3	-8	2	8	10	7	nt	nt
COc1ccc(C)cc1N(CC(=O)Nc1ccc(S(=O)(=O)N2CCOCC2)cc1)S(C)(=O)=O	8	-5	-4	nt	5	1	nt	nt
CC1=NN(c2cccc(C(=O)O)c2)C(=O)/C1=C\C=C\c1ccco1	-8	7	92*	18	-6	-2	nt	nt	DNA intercal 2=9%
Cc1ccccc1OCCC(=O)OCC(=O)Nc1ccc(C(N)=O)cc1	5	-3	1	-17	-5	3	nt	nt
CC(Sc1nnc(C2CC2)n1C1CC1)C(=O)NCc1cccs1 (stereo unspecified)	-4	0	2	nt	nt	nt	nt	nt
